Source: PubChem BioAssay
DT40 TDP1 CPT = growth inhibition of DT40 Tdp1-/-;hTDP1 cells with camptothecin (screen for TDP1 inhibitors); chicken DT40 Tdp1-/-;hTDP1 cells + 20 nM CPT, ATP luminescence, 48 h; Potency, µM (highest dose often 46.2 µM), for the others: at the highest dose activity change, negative = growth inhibition, actives largely listed as inhibitors; 420,000 tested, 12% active; note: nearly all actives have a fitted effect of over 55% in size
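Cell growth measured by CellTiter-Glo luminescence after a minimum 48 h, 37 C compound exposure with 20 nM CPT in Tdp1-knockout DT40 cells stably expressing hTDP1, seeded 400/well; qHTS titration format.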
PLK1 PBD inh = blocks phosphopeptide binding to human PLK1 polo-box domain; P53350; Plk1 PBD binding of FITC phosphopeptide, fluorescence polarization; Potency, µM, for the others: max response, negative = inhibition, most hits filed as inhibitors; 360,000 tested, 2.8% active; AID 720504; note: series mostly up to about 57 µM; nearly all actives have a fitted effect of over 65% in size
Target sequence (P53350 whole entry, looked up, the tested form may be a part): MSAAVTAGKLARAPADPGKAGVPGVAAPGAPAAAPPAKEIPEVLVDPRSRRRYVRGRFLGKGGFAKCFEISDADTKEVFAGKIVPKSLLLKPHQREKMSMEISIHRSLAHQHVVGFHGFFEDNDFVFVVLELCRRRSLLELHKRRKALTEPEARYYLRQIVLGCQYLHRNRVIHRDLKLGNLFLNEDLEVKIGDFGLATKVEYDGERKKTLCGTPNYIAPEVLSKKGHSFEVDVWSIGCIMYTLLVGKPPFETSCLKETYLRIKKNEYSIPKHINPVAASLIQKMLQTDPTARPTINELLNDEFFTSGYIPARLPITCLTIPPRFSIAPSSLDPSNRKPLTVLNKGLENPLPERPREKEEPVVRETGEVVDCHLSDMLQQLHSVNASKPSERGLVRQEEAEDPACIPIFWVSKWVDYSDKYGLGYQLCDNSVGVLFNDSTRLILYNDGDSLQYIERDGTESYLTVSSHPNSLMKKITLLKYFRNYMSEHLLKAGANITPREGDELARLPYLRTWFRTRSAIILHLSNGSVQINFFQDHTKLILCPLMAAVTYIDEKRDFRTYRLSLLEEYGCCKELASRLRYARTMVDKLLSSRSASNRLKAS
KAT2A inh = inhibitors of human GCN5L2 histone acetyltransferase | Q92830 | Potency, µM (titrated, usually from 58.9 µM), without a hit: at the top dose activity change, negative = inhibition, hits mostly inhibitors | GCN5L2 HAT assay, ThioGlo1 CoA-SH fluorescence | 390,000 tested, 0.21% active | AID 504327
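Preincubate 20nM GCN5L2 with compound 15 min, RT → add 50uM ThioGlo1 + 75uM H3(1-25) + 70uM acetyl-CoA → read fluorescence 0 and 20 min. Primary qHTS; fluorescent artifacts likely.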
TDP1 inh = blocks human tyrosyl-DNA phosphodiesterase 1 | Q9NUW8 | recombinant TDP1, AlphaScreen DNA substrate cleavage | Potency, µM (doses to about 130 µM), for the others: at the top dose activity change, negative = inhibition, actives largely listed as inhibitors | 350,000 tested, 0.28% active | AID 485290; note: nearly all actives have a fitted effect of over 40% in size
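Here, a 5' biotin and 3' phosphotyrosine-FITC DNA oligonucleotide reports Tdp1 activity: intact substrate bridges AlphaScreen beads, while cleavage leaves a 3' phosphate and drops signal. All incubations at room temperature.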
DT40 TDP1 no CPT = qHTS for Inhibitors of human tyrosyl-DNA phosphodiesterase 1 (TDP1): qHTS in cells in absence of CPT; 420,000 tested, 15% active; Potency, µM (top dose mostly 46.2 µM), without a hit: at the top dose activity change, negative = growth inhibition, hits mostly inhibitors; DT40 Tdp1-/- hTDP1 cells, no CPT, ATP luminescence, 48 h; AID 686978, 2013; note: nearly all actives have a fitted effect of over 55% in size
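Cells were dispensed at 400 per well, compounds added by pin tool, plates incubated ≥48 hr at 37 °C, then CellTiter-Glo added for 30 min at room temperature before luminescence reading. Line: DT40 Tdp1-/- complemented with hTDP1; camptothecin omitted.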
VDR inh = inhibitors of human vitamin D receptor; VDR-SRC2-3 peptide fluorescence polarization, 2 h; Potency, µM, for inactives: max response, negative = inhibition, hits mostly inhibitors; 400,000 tested, 0.93% active; AID 504847
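After 23 nl compound addition and a short centrifugation, plates sat for 2 hours at ambient temperature; polarization of fluorescence then indicated loss of VDR binding to peptide SRC2-3.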
Active calls of the source: *; ? = inconclusive; · = not tested or not shown; [ ] = remark or other dose. This is a sample that favours compounds with a hit; in the whole collection about 18% have one here. Calls come from the whole dose curve; as a rule, active = well fitted curve in the direction sought with a large enough effect; inconclusive = small, poorly fitted or top-dose-only effect, or another doubt; inactive = no such curve, though single readings can be large; an effect the other way counts as inactive or inconclusive. % is set by controls: 0 for no effect and ±100 for the full control effect; potency is the fitted concentration of half-maximal effect.

SMILES	DT40 TDP1 CPT	PLK1 PBD inh	KAT2A inh	TDP1 inh	DT40 TDP1 no CPT	VDR inh
OCC[C@@H]1C[C@H](O)[C@@H](O)[C@]2(OCCc3ccccc32)O1	11.2%	-0.3%	1.4%	·	-9.5%	-11.5%
CCc1cc2c(=O)c(-c3nc4ccccc4n3C)c(C)oc2c(CN2CCCCC2)c1O	25.9µM*	-7.1%	-0.9%	2.4%	?	-7.3%
COc1ncnc2c1ncn2CCCNCCCN1CCCC1=O	4.3%	4.1%	·	·	-22.6%	·
CCCCNC(=NCc1cccc(C(F)(F)F)c1)Nc1ccccc1	13µM*	-4.4%	-5.5%	·	10.3µM*	1.3%
CCCCc1ccc(S(=O)(=O)NC(=O)C2(C)CCN2C(=O)CCc2cccs2)cc1 (configuration not stated)	-22.7%	-0.2%	·	·	-14.0%	·
Cc1cc(C(=O)NCc2nc(-c3ccccc3NC(=O)C3CCCO3)oc2C)nc(C)n1 (configuration not stated)	8.3%	·	·	·	-29.6%	·
COc1ccc(NC(=O)CN(C)C(=O)c2ccc(N3CCCCCC3)c([N+](=O)[O-])c2)cc1	?	-2.1%	-23.5%	3.2%	?	-7.5%
CC(C)(C)c1ccc(C(=O)N2CCC2(C)C(=O)NCc2ccc3c(c2)OCO3)cc1 (configuration not stated)	11.6µM*	3.2%	·	·	9.2µM*	·
Cc1nc2cnc(N(C)C)nc2n(CCc2ccccc2)c1=O	5.17µM*	·	-12.9%	·	8.2µM*	-10.2%
CO[C@H]1C[C@@H]2CC[C@@H](C)[C@@](O)(O2)C(=O)C(=O)N2CCCC[C@H]2C(=O)O[C@H]([C@H](C)C[C@@H]2CC[C@@H](O)[C@H](OC)C2)CC(=O)[C@H](C)/C=C(/C)[C@@H](O)[C@@H](OC)C(=O)[C@H](C)C[C@H](C)C=C/C=C\C=C/1C	3.98µM*	·	·	2.7%	?	-23.6%
COc1ccc(-c2cc([C@H]3[C@H]4C=CC[C@@H](C)[C@@H]4C(=O)N3Cc3ccccc3)ccc2F)cc1	13µM*	1.7%	-3.7%	-2.4%	14.6µM*	-4.5%
CCCN(CCC)CCCNC(=S)Nc1ccc2nc(N3CCCC3)cc(C)c2c1	?	-9.3%	-2.6%	5.3%	13µM*	-1.0%
COc1ccc(-c2cn3nc(N4CCC(C(=O)Nc5cccc(OC)c5)CC4)sc3n2)cc1	?	·	1.0%	3.7%	-24.6%	-4.7%
Cc1ccc2c(C(=O)N3CCN(c4ccccc4)CC3)cc(-c3cccnc3)nc2c1C	?	-1.0%	6.8%	2.7%	13µM*	9.4%
CCC(CO)Oc1cc(NCc2ccc(C(=O)O)cc2)c2ncn(C(C)C)c2c1 (configuration not stated)	-11.3%	-26.0%	1.1%	1.9%	0.3%	-4.5%
O=C(c1ccco1)N1CCN(c2ncnc3c2[nH]c2ccc(Cl)cc23)CC1	·	·	-3.8%	7.9%	·	·
COc1ccc(S(=O)(=O)N2CCCCCC2)cc1C(=O)N(C)CC(=O)Nc1c(Cl)cccc1Cl	?	-2.9%	-18.8%	-4.4%	?	-11.8%
CC(C)(CO)C(O)C(=O)NCCCO (configuration not stated)	-9.5%	-0.4%	1.5%	·	2.8%	4.6%
CC(C)C(N)c1csc(NC(=O)Nc2ccccc2C(C)(C)C)n1 (configuration not stated)	18.4µM*	6.0%	·	·	?	·
Cc1ccc2oc3c(c(=O)c2c1)C(c1ccccc1F)N(CCCN1CCOCC1)C3=O (configuration not stated)	?	·	4.7%	3.2%	18.4µM*	1.4%
CCN(CC)S(=O)(=O)c1ccc(NC(=O)c2ccc(Sc3nncn3C)c([N+](=O)[O-])c2)cc1	?	-14.7%	6.0%	5.4%	?	8.9%
Cn1c(=O)c2c(nc(NCc3ccc4c(c3)OCO4)n2Cc2ccccc2)n(C)c1=O	?	-11.5%	-6.5%	9.1%	?	8.9%
COc1ccc(-c2ccc(C(=O)NCc3cccs3)c3occc23)c(C)c1	?	-9.0%	·	·	?	·
CC(=O)N1CCc2c(sc(NC(=O)CSc3ccc(F)cc3)c2-c2nc3ccccc3s2)C1	11.6µM*	·	?	2.6%	9.2µM*	0.5%
Oc1ccc(C[C@H]2CNC(=S)N2CC2CCCN2C[C@H](Cc2ccccc2)N2C[C@H](Cc3ccc(O)cc3)N(CC3CCCCC3)C2=S)cc1 (some centres not stated)	?	2.2%	·	·	20.6µM*	·
SMILES	DT40 TDP1 CPT	PLK1 PBD inh	KAT2A inh	TDP1 inh	DT40 TDP1 no CPT	VDR inh
O=C(O)c1ccn2c(C(=O)c3ccc(Cl)cc3)c(-c3ccccc3)cc2c1	-6.9%	37.7µM*	-22.2%	8.3%	-25.8%	-5.8%
COCc1ccc(CN2CCOc3c(cc(-c4ccc(SC)cc4)cc3OC)C2)o1	1.3%[9.04 µM]	·	·	·	-20.7%	·
Cc1cc2c(SCC(=O)Nc3ccccc3O)ncnc2s1	4.0%	29.9µM*	·	·	?	-17.5%
Cc1ccc(C(=O)N2CCC(C(=O)c3ccc(Cl)cc3)CC2)cc1	?	-2.7%	-2.4%	·	11.6µM*	?
CC(C)c1ccc(/C=N/NC(=O)C2CCCC2)cc1	?	-4.1%	-12.7%	1.6%[56.1 µM]	?	9.0%
Cc1c(C)n(Cc2ccccc2)c2ccc(C(=O)NCc3ccccc3F)cc12	18.4µM*	·	-18.1%	10.5%	18.4µM*	10.5%
O=C(CN1C(=O)COc2ccc(S(=O)(=O)N3CCCC3)cc21)N1CCN(c2cccc(C(F)(F)F)c2)CC1	·	·	1.9%	-3.8%	·	-1.2%
O=C1c2oc3ccc(Cl)cc3c(=O)c2C(c2ccccn2)N1CCCN1CCOCC1 (configuration not stated)	23.1µM*	?	-8.2%	4.1%	29.1µM*	?
Cc1cc[n+](CCC2CCCCC2)cc1	10µM*	·	·	·	11.2µM*	·
CCOc1ccc(N(CC(=O)Nc2ccccc2CC)S(=O)(=O)c2c(C)noc2C)cc1	4.61µM*	·	-12.5%	7.0%	3.66µM*	7.6%
O=C(/C=C/c1ccc2ccccc2n1)N1CCN(S(=O)(=O)c2ccccc2F)CC1	23.1µM*	-7.8%	-0.3%	1.4%	18.4µM*	-2.7%
O=C(Nc1cccc(F)c1)N1CCCC2(CCNCC2)C1	-22.8%	·	-19.6%	·	?	?
O=C(Nc1nc2ccccc2s1)C1c2ccccc2Oc2ccccc21	5.8µM*	7.5%	-14.5%	5.4%	16.4µM*	-10.7%
Cc1cc(Cl)ccc1NC(=O)CSc1n[nH]c(N)n1	?	4.9%	0.0%	0.6%	-2.8%	-6.9%
Fc1ccc(-c2nc(-c3cccs3)c(-c3cccs3)[nH]2)cc1	?	·	-2.2%	0.0%	?	-8.4%
COc1cccc(NC(=O)c2ccc(NC(=O)C3CC(=O)OC34CCCCC4)cc2)c1 (configuration not stated)	18.4µM*	1.0%	-1.6%	5.5%	?	-9.6%
COc1ccccc1NS(=O)(=O)c1cc(C(=O)N2CC(C)CC(C)C2)ccc1C (configuration not stated)	?	-0.5%	-2.1%	2.8%	20.6µM*	-14.7%
